Experimental findings from PubChem BioAssay (Tox21) are described below.

Where “and” joins values, the source holds several entries; their conditions need not be identical. Identical values can stand only once. Inconclusive results are not listed. Entries that show only a call come without a potency. Calls of active or inactive are those of the source. The call rests on the fitted dose curve; in most records, active means well fitted cell-killing curve with a large enough effect in the repeat runs; inconclusive means weak or mixed curves, or effect the other way; inactive means flat fitted curve, though single readings scatter.
Potency means the concentration at half of the fitted maximal effect.

The experiment can be described thus: qHTS assay to identify small molecule antagonists of the androgen receptor (AR) signaling pathway using the MDA cell line in the presence of 0.5 nM R1881 - cell viability counter screen (AID 1259242). Further: nearly all actives have a fitted effect of over 45% in size. The note with it: MDA-kb2 viability, CellTiter-Fluor protease fluorescence, 16 h; series mostly up to 92.4 µM; viability change, negative = cytotoxic: at the top concentration. From the text:
U.S. Tox21 Program National Center for Advancing Translational Sciences [NCATS] NIH Chemical Genomics Center [NCGC] U.S. Environmental Protection Agency [EPA] National Institutes of Environmental Health Sciences [NIEHS] National Toxicology Program [NTP] U.S. Food and Drug Administration [FDA] Tox21 Assay Overview: Androgen receptor (AR) is an important member of the nuclear receptor family. Its signaling plays a critical role in AR-dependent prostate cancer and other androgen related diseases. Considerable attention has been given in the past decades to develop methods to study and screen for the environmental chemicals that have the potential to interfere with metabolic homeostasis, reproduction, developmental and behavioral functions. Therefore AR binding assay for screening androgen antagonists can be used to identify potential endocrine disruptors. MDA-kb2 cells (from ATCC, deposited by Wilson et al.) were used to screen for AR inhibitors against Tox21 compound libraries. These cells are human breast carcinoma cells that were stably transfected with a luciferase reporter gene under control of the MMTV promoter that contains response elements for both androgen receptor (AR) and glucocorticoid receptor (GR). The current screening for identification of AR inhibitors against Tox21 libraries used lower concentration of (0.5 nM) R1881 as a stimulator. The cytotoxicity of the Tox21 compound libraries against MDA-kb2 cell line was tested by measuring live-cell protease activity using CellTiter-Fluor assay in the same wells.
Tox21 Assay Protocol Summary: MDA-kb2 cells (cells cultured without CO2) were dispensed at 3,000 cells/well in 4 uL of culture medium into white wall/solid-bottom 1536-well plates (Corning Life Sciences, Corning, NY) using a Multidrop Combi (ThermoFisher Scientific, Waltham, MA) dispenser. After the assay plates were incubated at a 37C and 0% CO2 for 5 hr, 23 nL of compounds dissolved in DMSO, positive controls or DMSO only was transferred to the assay plate by a Pintool station (Kalypsys, San Diego, CA). The transfer of compounds was followed by the addition of 1 uL of 0.5 nM (final concentration) agonist (R1881)/culture medium using a Flying Reagent Dispenser (FRD, Aurora Discovery, San Diego, CA). The plates were incubated at 37C and 0% CO2 for 16 hr. For cytotoxicity assay, 1 uL of CellTiter-Fluor reagent (Promega Corporation, Madison, WI) was added to each well using the FRD and after 30 min incubation at 37C and 0% CO2, The fluorescence intensity was measured using ViewLux plate reader (PerkinElmer, Shelton, CT).
As to `COCCOC(=O)c1ccccc1C(=O)OCCOC`, the Potency result was “inactive”.
Same read-out and setting: in the case of `Cc1ccc2ncccc2c1` it was “inactive”.
In the case of `CCOC(=O)c1ccc(N)cc1`, the Potency entry was “inactive”.
Regarding `CCCCCCO`, the Potency result was “inactive”.
As to `OCc1ccccc1`, the Potency result was “inactive”.
In the case of `CC1(C)NC(=O)NC1=O`, the Potency entry was “inactive”.
Same read-out and setting: next, `O=C(O)c1cc2ccccc2cc1O`: “inactive”; `O=C(O)c1ccccc1C(=O)O`: “inactive”; `CCCCCCCCCCCC(=O)OC`: “inactive”.
In the case of `N#Cc1ccccc1`, the Potency entry is “inactive”.
Still for that read-out and setting: in the case of `C=CC(C)CCCC(C)(C)O` (stereo not given) it was “inactive”.
Regarding `CCO[Si](CCCN)(OCC)OCC`, the Potency entry was “inactive”.
For `CC(C)(C)c1cc(Cc2cc(C(C)(C)C)c(O)c(C(C)(C)C)c2)cc(C(C)(C)C)c1O`, the Potency entry is “inactive”.
On the same count and under the same terms, next, `CNC(=O)Oc1ccc2c(c1)[C@]1(C)CCN(C)[C@@H]1N2C`: “inactive”.
Take `Cc1ccc([N+](=O)[O-])cc1S(=O)(=O)O`: the Potency entry was “inactive”.
`CC(C)c1cccc(C(C)C)c1`: the Potency result was “inactive”.
In the case of `CCc1ccccc1CC`, the Potency result is “inactive”.
Consider `CN(C)c1ccc(O)c2c1C[C@H]1C[C@H]3[C@H](N(C)C)C(=O)C(C(N)=O)=C(O)[C@@]3(O)C(=O)C1=C2O`, for which the “viability change, negative = cytotoxic” value is -12.7% [at 42.5 µM] (inactive).
As for `COC(=O)c1cccnc1`, the Potency entry is “inactive”.
In the case of `CC(=O)OC1CC(C)OC(C)O1` (stereo not given), the Potency result was “inactive”.
In the case of `CN/C(=C\[N+](=O)[O-])NCCSCc1csc(CN(C)C)n1`, the Potency entry is “inactive”.
As for `CCO[Si](CCC#N)(OCC)OCC`, the Potency entry was “inactive”.
Regarding `C=CCc1ccc(OC)c(OC)c1`, the Potency entry is “inactive”.
With `O=S(=O)(O)c1ccc(N=Nc2c(O)ccc3cc(S(=O)(=O)O)ccc23)cc1`, the Potency is 54.7 µM (active) and 27.3 µM (active).
In the case of `CC(C)=CCl`, the Potency entry was “inactive”.
Turning to `COc1ccc(N)c(C)c1`, the Potency result was “inactive”.
For the compound `CC1(C)OC[C@@H]2O[C@@]3(C(=O)O)OC(C)(C)O[C@H]3[C@@H]2O1`, the Potency entry is “inactive”.
In the case of `CC(C)CCCCCCCOC(=O)CCCCC(=O)OCCCCCCCC(C)C`, the Potency entry is “inactive”.
Still for that read-out and setting: in the case of `CC(=O)CC(C)(C)O` it was “inactive”.
As for `NC(=S)NNC(N)=S`, the Potency result was “inactive”.
`C=C(C)CNCC`: the Potency entry is “inactive”.
In the case of `CCOC(=O)n1ccn(C)c1=S`, the Potency result was “inactive”.
`C=C(C)[C@H]1CC=C(C)C(=O)C1`: the Potency result is “inactive”.
Same read-out and setting: in the case of `CC(=O)OCc1ccccc1` it was “inactive”; in that of `OC1C(O)C(O)C(O)C(O)C1O` (stereo not given), “inactive”.
In the case of `CCCCCCCCCCN`, the Potency result was “inactive”.
Regarding `NCCCCCCN`, the Potency result is “inactive”.
Turning to `COc1ccc([N+](=O)[O-])cc1N`, the Potency result is “inactive”.
Take `CC(C)OC(=O)COc1ccc(Cl)cc1Cl`: the Potency entry is “inactive”.
As to `CC1(C)S[C@@H]2[C@H](NC(=O)COc3ccccc3)C(=O)N2[C@H]1C(=O)O`, the Potency result was “inactive”.
